The record followed here is PubChem BioAssay (Tox21).

Inconclusive results are not listed. Unmarked numbers belong to inactive results. Calls of active or inactive are those of the source. The call rests on the fitted dose curve; in most records, active means well fitted inhibition curve with a large enough effect in the signal ratio in the repeat runs (not every such curve was filed as active); inconclusive means weak or mixed curves, or effect the other way; inactive means no such curve, though single readings can be large or run the other way; the % refers to the signal ratio.
On the % scale 0 is the no-effect control and ±100 the full control effect.

Chain of Bile acid receptor (Homo sapiens) (Q96RI1 whole entry, looked up): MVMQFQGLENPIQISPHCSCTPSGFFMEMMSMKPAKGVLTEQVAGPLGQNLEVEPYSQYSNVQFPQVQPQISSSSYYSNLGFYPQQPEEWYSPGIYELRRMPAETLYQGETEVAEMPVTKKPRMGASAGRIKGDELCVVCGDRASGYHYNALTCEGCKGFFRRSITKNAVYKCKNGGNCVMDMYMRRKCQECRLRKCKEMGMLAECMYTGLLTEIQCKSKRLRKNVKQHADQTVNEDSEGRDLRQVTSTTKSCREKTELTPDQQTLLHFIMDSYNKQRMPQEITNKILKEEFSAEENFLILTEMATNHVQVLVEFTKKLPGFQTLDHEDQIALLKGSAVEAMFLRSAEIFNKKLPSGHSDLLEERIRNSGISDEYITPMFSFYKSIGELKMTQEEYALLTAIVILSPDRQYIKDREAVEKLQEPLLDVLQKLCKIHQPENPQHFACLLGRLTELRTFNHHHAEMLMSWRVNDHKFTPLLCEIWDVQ

The target in the test is Bile acid receptor (Homo sapiens) (UniProt Q96RI1). Put plainly: qHTS assay to identify small molecule antagonists of the farnesoid-X-receptor (FXR) signaling pathway (AID 743217). The note with it: HEK293T FXR-UAS-bla, beta-lactamase ratio, CDCA-stimulated, 16 h; series mostly up to 62.6 µM; activity change, negative = inhibition: at the top concentration. The source says:
U.S. Tox21 Program National Center for Advancing Translational Sciences [NCATS] NIH Chemical Genomics Center [NCGC] U.S. Environmental Protection Agency [EPA] National Institutes of Environmental Health Sciences [NIEHS] National Toxicology Program [NTP] U.S. Food and Drug Administration [FDA] Tox21 Assay Overview: The farnesoid-X-receptor (FXR), a nuclear hormone receptor, is highly expressed in liver, intestine, kidney and adrenal cortex. Natural ligands of FXR are the bile acids (Cholic acid, Chenodeoxy cholic acid etc). FXR is an important regulator of diverse metabolic pathways, including the bile acid homeostasis, lipid and glucose metabolisms. FXR regulates the expression of target genes by binding either as a monomer or as a heterodimer with the retinoid X receptor (RXR). Numerous studies have reported that FXR exerts protective function during cholestasis, diabetes, liver regeneration, and cancer. To identify compounds that inhibit FXR signaling, GeneBLAzer FXR-UAS-bla HEK 293T cell line (Invitrogen, Carlsbad, CA) containing a beta-lactamase reporter gene under the control of a UAS response element was used to screen the Tox21 10K compound library.
Tox21 Assay Protocol Summary: FXR-bla cells were dispensed at 5000 cells/5uL/well in 1536-well black wall/clear bottom plates using a Multidrop Combi (Thermo Fisher Scientific, Waltham, MA) dispenser. After the assay plates were incubated at 37C and 5% CO2 for 5 h, 23 nL of compounds dissolved in DMSO, positive controls or DMSO only was transferred to the assay plate by a Pintool station (Kalypsys, San Diego, CA), followed by addition of 1 uL Chenodeoxycholic acid (50 uM, final concentration in the wells). The assay plates were incubated at 37C for 16 h. After 1 uL of LiveBLAzerTM B/G FRET substrate was added using a Bioraptr Flying Reagent Dispenser (FRD) workstation (Beckman Coulter, Indianapolis, IN), the plates were incubated at room temperature for 2 h, and fluorescence intensity was measured by an Envision plate reader (PerkinElmer, Shelton, CT).
Turning to `O=C(N/N=C/c1ccc([N+](=O)[O-])o1)c1cc([N+](=O)[O-])cc([N+](=O)[O-])c1O`, the “activity change, negative = inhibition” value is 14.5%. `CC(Oc1cc(Cl)c(Cl)cc1Cl)C(=O)O` (stereo not given): the “activity change, negative = inhibition” value is -5.46%.

For the compound `O=C(O)C(F)(F)C(F)(F)C(F)(F)C(F)(F)C(F)(F)C(F)(F)C(F)(F)C(F)(F)F`, the “activity change, negative = inhibition” value was -17.5%. In the case of `Cc1ccc(N)c(C)c1`, the Potency entry is “inactive”. As to `COc1ccccc1N1CCNCC1`, the “activity change, negative = inhibition” value was 0.0942%. On the same count and under the same terms, in the case of `ClCc1ccccc1Cl` it was 5.17% [at 81.1 µM]; in that of `NNCCO`, -2.95%. Take `c1ccc2c(c1)sc1ccccc12`: the Potency entry is “inactive”. Consider `CNC(=O)Oc1cccc(N=CN(C)C)c1`, for which the “activity change, negative = inhibition” value is 7.17%. The same measure, in the same setting: the figure for `CCCSP(=S)(OCC)Oc1ccc(SC)cc1` (stereo not given) is -0.569%; for `CCOC(=O)NC(O)C(Cl)(Cl)Cl` (stereo not given) it is 1.57%; for `O=C(O)c1cc(Cl)ccc1Cl` it is 3.07%.

Consider `c1ccc2sc(SNC3CCCCC3)nc2c1`, for which the Potency result is “inactive”. Turning to `O=[N+]([O-])O[C@H]1CO[C@H]2[C@@H]1OC[C@H]2O[N+](=O)[O-]`, the “activity change, negative = inhibition” value is 4.19%.

Take `CC(O)CN1CCN(CC(=O)[O-])CCN(CC(=O)[O-])CCN(CC(=O)[O-])CC1.[Gd+3]` (stereo not given): the “activity change, negative = inhibition” value was 6.37%. The same measure, in the same setting: in the case of `CCOC(C(=O)OCCN(C)C)(c1ccccc1)c1ccccc1` it was -2.17%; in that of `CC(=O)NNc1ccccc1`, 7.29%. Same read-out and setting: in the case of `Oc1cccc(Cl)c1` it was -1.28%; in that of `CN[C@@H](C)[C@H](O)c1ccccc1`, -0.26%.

As for `O=C(O)c1cc(I)cc(I)c1I`, the “activity change, negative = inhibition” value is 0.793% [at 81.1 µM].

Take `OCCCl`: the “activity change, negative = inhibition” value is 3.8%. Same read-out and setting: the figure for `C[N+]1(CCF)[C@@H]2CC[C@H]1CC(OC(=O)C(O)(c1ccccc1)c1ccccc1)C2` (stereo not given in full) is -2.81%. For `COC1CC(=C(c2cccs2)c2cccs2)C[N+](C)(C)C1` (stereo not given), the “activity change, negative = inhibition” value is -3.95%. The same measure, in the same setting: the figure for `O=C(O)C(Cl)(Cl)Br` is -1% [at 81.1 µM]; for `CC(Oc1cccc(Cl)c1)C(=O)O` (stereo not given) it is 0.983%. Same read-out and setting: in the case of `CCOP(=O)(O)C(N)=O` it was -0.477%; in that of `CCCN(CCOc1c(Cl)cc(Cl)cc1Cl)C(=O)n1ccnc1`, 1.09%.

For the compound `SCc1ccccc1`, the “activity change, negative = inhibition” value is 4.48% [at 81.1 µM]. Take `O=C=NC1CCCCC1`: the “activity change, negative = inhibition” value was -3.71%.

Turning to `Cc1nc(N(C)C)nc(OC(=O)N(C)C)c1C`, the “activity change, negative = inhibition” value was 6.69%. The same measure, in the same setting: the figure for `O=C(Cc1ccccc1)c1ccccc1` is -2.8%; for `CCCCCCCCCCCCN(C)C` it is 12.7%; for `C#CC(O)(C=CCl)CC` (stereo not given) it is 9.07%. Same read-out and setting: the figure for `CCCCC(CC)COC(=O)c1c(Br)c(Br)c(Br)c(Br)c1C(=O)OCC(CC)CCCC` (stereo not given) is 0.975%; for `CC(C)(C#N)C(C)(C)C#N` it is 0.721% [at 81.1 µM]; for `CC[N+]1(CCOC(=O)C(O)(c2ccccc2)c2ccccc2)CCCCC1` it is -0.077%. The same measure, in the same setting: the figure for `C[N+]1(CCC(C(N)=O)(c2ccccc2)c2ccccc2)CCCCC1` is 1.58%. In the case of `CCCCCl`, the “activity change, negative = inhibition” value was -4.75% [at 81.1 µM]. As for `CCCC[N+]1(C)[C@@H]2CC(OC(=O)[C@H](CO)c3ccccc3)C[C@H]1[C@@H]1O[C@@H]12` (stereo not given in full), the “activity change, negative = inhibition” value is 0.928%.

`C[C@@H]1C[C@@H]([C@H](O)CC2CC(=O)NC(=O)C2)C(=O)[C@@H](C)C1`: the “activity change, negative = inhibition” value is -20.8%.
